The text below walks through data of publication PMC5540273 (PLoS ONE, 2017).

pKd: −log10 of the molar value. Bounds are passed on as bounds.
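Also: kd values determined as follow-up on hits from a single-replicate KINOMEscan panel screen.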

For this assay, the system named is T1, NIK.
T1 construct: gene MAP3K14
In general, pKd refers to −log10 of the Kd, conventionally taken in molar units. Read a high pKd as a small Kd. With `Nc1ncnc2c1ncn2-c1ccc(Cl)cc1` [AH2635], the pKd was less than 5.00.
As for `Nc1n[nH]c2nnc(-c3ccccc3)c(-c3ccccc3)c12` [GW554060], the figure is less than 5.00.
As for `COc1cccc(C2=C(N(C)c3ccccc3)C(=O)NC2=O)c1` [SB-334865], the figure is less than 5.00; as for `COC(=O)c1c(-c2ccccc2)c2cc(C)ccc2c(=O)n1Cc1ccccc1`, less than 5.00.
